Hits are enriched below; roughly 2.3% of the tested compounds scored in any of these assays.
TDP43 rescue = rescues yeast growth from TDP-43 toxicity | TDP-43 expressing yeast growth rescue, BacTiter-Glo, 24 h | Potency, µM (doses to about 46.1 µM), without a hit: at the top dose growth rescue (activation), actives largely listed as activators | hit rate 1.8% among 410,000 | AID 652104; note: % of control where 0% means no effect; nearly all actives have a fitted effect of over 50% in size
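Growth rescue of TDP-43-toxic yeast measured as ATP luminescence (BacTiter-Glo). Cells grown to mid-log in raffinose, induced in galactose at OD600=0.02, exposed to compound 24 hr at 30 deg C.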
aSyn rescue = rescues yeast growth from alpha-synuclein toxicity. Yeast expressing alpha-synuclein, growth rescue, BacTiter-Glo, 24 h. AID 652106. hit rate 0.14% among 370,000. Potency, µM (top dose mostly 46.1 µM), for the others: at the highest dose growth rescue (activation), most hits filed as activators; note: % of control where 0% means no effect; nearly all actives have a fitted effect of over 65% in size
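Rescue of yeast growth: cells expressing toxic alpha-synuclein, induced in galactose at OD600 0.02, incubated with compound 24 h at 30 C. ATP luminescence quantified growth; inhibitors of toxicity appear as activators.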
BCR signal inh = chronic active BCR signaling inhibition. ABC-DLBCL IkBa-CBG/CBR reporter, luminescence ratio, 4 h. Potency, µM (top dose mostly 46.1 µM), without a hit: at the top dose activity change, negative = inhibition, actives largely listed as inhibitors. hit rate 0.05% among 340,000; active = well fitted inhibition curve with a large enough effect in the signal ratio, with a control signal flat, not every such curve was filed as active; inconclusive = small, poorly fitted or top-dose-only effect, or effect the other way, or a change in a side signal; the % refers to the signal ratio;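 note: plate controls were basal doxycycline-induced cells for no effect and cells given 10 µM MG132 for full effect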
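Compounds up to 46 uM were incubated four hours with TMD8 cells whose green CBG68 luciferase is fused to IkappaBalpha; red CBR luminescence normalised the signal, and concentration-effect curves were fitted to fusion, red and ratio data.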
Abeta yeast res = A-beta toxicity reversal in yeast | yeast expressing A-beta42, growth rescue, OD600, 48 h; response scale: 0% DMSO, 100% iron-clioquinol control | Potency, µM (doses to about 46.1 µM), actives largely listed as activators | hit rate 0.063% among 410,000; note: nearly all actives have a fitted effect of over 55% in size
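Yeast A-beta toxicity model in growth medium with pinned compounds, 48 h at 30 C; growth read as absorbance at 600 nm. Normalized to FeCl3/clioquinol equimolar mix (positive) and DMSO (negative).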
uPA generation = blocks generation of uPA at the cell surface; AID 540303; hit rate 0.31% among 330,000; Potency, µM (doses to about 38.3 µM), inactives show at the highest dose activity change, negative = inhibition, usual class: inhibitors; cell surface uPA generation assay, qHTS; active = well fitted inhibition curve with a large enough effect; inconclusive = small, poorly fitted or top-dose-only effect; inactive = no such curve, though single readings can be large or run the other way; tested in mouse RAW 264.7 cells; note: % is set by controls: 0 for no effect and ±100 for the full control effect; nearly all actives have a fitted effect of over 55% in size
FUS suppressor = suppressors of FUS proteinopathy in yeast; S. cerevisiae FUS-expressing, growth rescue, OD600, 24 h; Potency, µM (top dose mostly 76.6 µM), most hits filed as activators; hit rate 0.24% among 390,000; AID 1347120;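 note: plate controls were DMSO vehicle for no effect and reference control for full effect; nearly all actives have a fitted effect of over 55% in size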
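Read-out: OD at 600 nm after 24hr at 30C, reporting rescue of FUS-induced yeast toxicity. Cells at OD 0.005 in galactose (2%) minimal medium; compounds tested in a dilution series; CP55940 titration from 92uM final as control.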
* hit, by the source's call; i = inactive; ? = inconclusive; · = not tested or not shown; [ ] = dose if it differs, or a comment. Unless noted, calls come from the whole dose curve; as a rule, active = well fitted curve in the direction sought with a large enough effect; inconclusive = small, poorly fitted or top-dose-only effect, or another doubt; inactive = no such curve, though single readings can be large; an effect the other way counts as inactive or inconclusive. Potency is the fitted concentration of half-maximal effect.

SMILES	TDP43 rescue	aSyn rescue	BCR signal inh	Abeta yeast res	uPA generation	FUS suppressor
NC(CCc1ccccc1)c1csc(Nc2ccc(C(=O)NCCO)cc2)n1 (stereo unspecified)	10%	-1%	·	i	·	i
CCOC(=O)C(=CNNc1ccccc1)C(=O)OCC	13µM*	?	?	i	3%	i
CCOc1ccc(N2CC(c3nc4ccccc4n3Cc3ccccc3F)CC2=O)cc1 (stereo unspecified)	1%	·	·	i	·	i
O=c1[nH]ncc(N2CCN(C(c3ccccc3)c3ccccc3)CC2)c1Cl	15%	8%	-6%	i	-9%	i
O=C(/C=C/c1ccc(Cl)cc1Cl)c1nc2ccccc2[nH]1	11µM*	25%	-21%	i	-1%	i
COc1cc(/C=C2\C(=O)ON=C2c2ccc(Cl)cc2)ccc1O	?	4%	·	i	1%	?
O=C(CN1CCN(c2ccc(Cl)cc2)CC1)Nc1ccc(F)cc1F	12%	·	·	i	·	i
COc1ccc(F)cc1-c1cc(NC(C)=O)c2ncc(-c3cccc(C(F)(F)F)c3)n2c1	22µM*	?	·	?	·	?
COc1cc(Nc2ncnc3onc(-c4ccc(Cl)cc4)c23)cc(OC)c1	17%	0%	·	i	·	i
O=C(CN1C(=O)S/C(=C\c2cccs2)C1=O)Nc1ccc(C(=O)O)c(O)c1	10%	-1%	-13%	·	-4%	i
CC(=O)NC(c1cccc(F)c1)c1nc(-c2cccc(C(C)C)c2)cs1 (stereo unspecified)	25µM*	?	·	i	·	?
Cn1c2ccccc2c(=O)c2cc(C#CC3=CCCCC3)ccc21	9%	15%	11%	i	6.3µM*	?
CCOc1ccc2nc(N3C(=O)C(O)=C(C(=O)c4ccco4)C3c3ccco3)sc2c1 (stereo unspecified)	-7%	-9%	?	i	-21%	i
CCOC(=O)c1[nH]c2c(c1C)C(=O)CC(c1ccc(F)cc1)C2 (stereo unspecified)	17%	-1%	?	i	1.3µM*	i
NNC(=S)Nc1ccc(OC(F)(F)F)cc1	3%	0%	?	11µM*	4%	i
CCCCN1C(C(=O)Nc2cc(C)on2)=C(O)c2ccccc2S1(=O)=O	-6%	8%	7%	i	1%	i
Cc1c(-c2ccccc2)sc2nc[nH]c(=S)c12	16µM*	-4%	4%	?	-4%	i
COc1ccc(CNC(=O)c2c(C)oc3c2C(=O)c2ccccc2C3=O)cc1	?	3%	5%	i	-15%	i
CCCCCC(=O)N1C[C@@H](O)[C@H](n2cc(C3CC3)nn2)C[C@@H]1c1ccc(Cl)cc1	22%	-10%	·	i	·	?
Cc1ccc(NS(=O)(=O)c2cc3c4c(cccc4c2)C(=O)NC3=O)cc1	-4%	-5%	4%	i	-10%	i
N/C(=N\OC(=O)CCCOc1ccccc1)c1ccccc1	25µM*	1%	?	i	7%	i
Cc1cc(C)c(/C=C(\C#N)C(N)=S)c(C)c1	11µM*	27%	?	i	?	i
COc1ccccc1OCc1ccc(C(=O)Nc2ccccc2)cc1	13%	-6%	-12%	i	18%	i
COc1cc2c(cc1OC)CN(CC(=O)Nc1ccc(S(=O)(=O)N(C)C)cc1)CC2	-13%[9.22 µM]	-1%	5%	i	3%	i
COc1ccc(Cl)cc1NC(=O)CCc1ccccc1	8.9µM*	1%	10%	i	-3%	i
SMILES	TDP43 rescue	aSyn rescue	BCR signal inh	Abeta yeast res	uPA generation	FUS suppressor
Cc1ccc(NC(=O)c2cc(C)n(-c3ccccc3)c2C)cc1	25µM*	-15%	?	i	-20%	i
O=C1/C(=C/c2cccnc2)CCC/C1=C\c1cccnc1	-67%	21%	?	i	8.9µM*	·
CCOC(=O)CSc1nnc(CNC(=O)c2ccc([N+](=O)[O-])cc2)n1C	-11%	2%	-8%	i	-1%	i
O=C(O)c1ccc(Cn2cnc3sc4c(c3c2=O)CCCC4)cc1	-4%	17%	?	i	2%	i
COc1ccc(OCCn2c(C(C)Oc3ccccc3)nc3ccccc32)cc1 (stereo unspecified)	20µM*	·	·	?	·	i
O=C(c1ccc(-c2cccc(C(F)(F)F)c2)o1)N1CCN(c2ccccc2O)CC1	16µM*	9%	0%	?	2%	i
COc1ccc(N(C)C(=O)c2ccc3c(Cl)c4c(nc3c2)CCCC4)c(OC)c1	9%	6%	?	i	-20%	?
O=C(NCc1ccc2c(c1)OCO2)c1ccc2c(c1)OCCO2	25µM*	-23%	?	?	-7%	i
CC(C)OCCCNc1sc(S(=O)(=O)c2ccccc2)nc1S(=O)(=O)c1ccc(Cl)cc1	12%	·	·	i	·	32µM*
CCOC(=O)c1ccccc1Oc1c(F)c(F)nc(NCCO)c1F	11%	-4%	-1%	i	5%	i
CN(Cc1ccccc1)C(=S)NC(=O)c1cccs1	?	5%	4%	13µM*	-2%	i
COc1ccc(C/C(N)=N/OC(=O)c2cccs2)cc1	16µM*	-36%	?	i	-9%	i
O=C(/C=C/c1ccc(Cl)cc1Cl)N1CCN(c2ccccc2[N+](=O)[O-])CC1	13µM*	?	6%	i	-8%	i
COc1cc(NC(=S)NC(=O)C(C)C)ccc1NC(=O)c1cc2ccccc2o1	7%	4%	12%	·	-4%	i
COc1ccc(-c2csc3ncnc(N4CCN(c5ccc(OC)cc5)CC4)c23)cc1	11µM*	10%	-14%	i	4%	i
O=C(CC1CC2CCC1C2)Nc1nc(-c2ccccn2)cs1 (stereo unspecified)	18µM*	25µM*	?	14µM*	-4%	i
